The campaign covered roughly 64,000 compounds. About 2,200 (3.4%) were called active. What follows is part of a selection rich in actives, with near analogues and random picks from the rest. Values without a mark were called inactive.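 How the source made its calls: active means calcium fluorescence response, raw or row-and-column corrected B-score, differing from the plate sample mean either way at a set confidence level, mostly lower; inactive means the rest.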

The target in this test is Muscarinic acetylcholine receptor M1 (Rattus norvegicus) (UniProt P08482). Description: antagonists of rat M1 muscarinic receptor (AID 628). As to conditions: CHO-M1 cells, Fluo-4 calcium, ACh EC80 antagonist mode; at 10 µM; active compounds read low.
Muscarinic acetylcholine receptor M1 (Rattus norvegicus), sequence (P08482 whole entry, looked up): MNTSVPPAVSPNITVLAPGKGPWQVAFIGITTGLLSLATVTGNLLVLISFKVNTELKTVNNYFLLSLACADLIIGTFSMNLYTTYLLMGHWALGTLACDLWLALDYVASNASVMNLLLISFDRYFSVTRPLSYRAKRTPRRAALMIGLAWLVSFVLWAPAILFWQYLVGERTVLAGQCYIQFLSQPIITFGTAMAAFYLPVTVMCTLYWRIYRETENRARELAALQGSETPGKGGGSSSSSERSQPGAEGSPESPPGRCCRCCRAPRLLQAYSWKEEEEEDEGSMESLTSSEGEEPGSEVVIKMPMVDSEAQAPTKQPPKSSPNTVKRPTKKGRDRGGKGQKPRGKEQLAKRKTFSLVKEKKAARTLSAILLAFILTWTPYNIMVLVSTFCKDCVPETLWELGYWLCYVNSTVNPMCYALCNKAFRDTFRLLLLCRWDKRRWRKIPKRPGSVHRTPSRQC
`CSC1=NCCN1C(=O)c1ccc(S(=O)(=O)N2CCOCC2)cc1`: the B-score was -0.648. As for `O=C(Nc1cccc(NC(=O)N2CCN(c3ccccc3)CC2)c1)N1CCN(c2ccccc2)CC1`, the B-score is -3 (active). To `COc1ccccc1CNC(=O)C1CCN(S(C)(=O)=O)CC1` belongs 0.445; to `C=CCOc1ccc(/C=N/n2cncn2)cc1OC`, 0.195; to `COC(=O)C1=CN(C)C=C(C(=O)OC)C1c1ccc(Cl)cc1Cl`, 1.15. To `CCOC(=O)C1CCN(C(=O)c2oc3ccc(S(=O)(=O)N4CCCCCC4)cc3c2C)CC1` belongs -0.942; to `CCOC(=O)C1CCN(Cc2coc3ccc(Cl)cc3c2=O)CC1`, -5.08 (active); to `COc1cccc(NC(=O)Cn2cnc3sc(C)c(S(=O)(=O)N4CCN(C)CC4)c3c2=O)c1`, 0.144. To `CC(=O)C1=C(O)C(=O)N(c2ccc(S(N)(=O)=O)cc2)C1c1ccccc1F` (stereo unspecified) belongs -0.56. Consider `C=C(Br)Cn1c(CCCC)nc2ccccc21`, for which the B-score is 0.344.

Take `CC(=O)OC(C)C[N+](C)(C)C` (stereo unspecified): the B-score is -11.2 (active). Regarding `Cc1cc(=O)oc(C)c1C(=O)NCc1ccc(F)cc1`, the B-score was -0.775.

With `Cc1cccc(N2CCN(Cc3c(C)n(C)n(-c4ccccc4)c3=O)CC2)c1C`, the B-score was -9.51 (active). To `COc1ccc(OC)c(NC(=O)Cn2c(=O)oc3ccccc32)c1` belongs -0.343; to `CNC(=O)CN1C(=O)c2ccccc2S1(=O)=O`, 0.00139; to `Cc1cccc(C)c1NC(=O)CCCSc1nnc(-c2ccco2)n1-c1ccccc1`, 0.509. In the case of `COCCNC(=O)C(C#N)c1nc2ccccc2nc1N1CCN(Cc2ccc3c(c2)OCO3)CC1` (stereo unspecified), the B-score was 0.357. Regarding `CN1CCN(c2ccc(NC(=O)COc3ccc(Cl)cc3Cl)cc2)CC1`, the B-score was -3.05 (active). To `O=C(CSc1nnnn1C1CCCC1)Nc1ccc2c(c1)OCCO2` belongs -1.53. To `CCC(=O)c1ccc(OCC(O)CN2CCN(c3cccc(C(F)(F)F)c3)CC2)cc1` (stereo unspecified) belongs -3.03 (active); to `O=c1c2ccccc2oc2nc3n(c(=O)c12)CCCS3`, 0.0394.

Regarding `CCN1CCN(C(=O)CN(C)S(=O)(=O)c2ccc(OC)cc2)CC1`, the B-score is 0.444. Turning to `Cc1nc2ccccc2c2oc(C(=O)NCC3CCCO3)cc12` (stereo unspecified), the B-score is 0.0181. As for `COc1ccccc1OCCOc1ccc(/C=N/n2cnnc2)cc1`, the B-score was -2.39 (active).

With `O=C(c1cnn2ccccc12)N1CCc2ccccc21`, the B-score was -0.297. For `Cc1cc(C)cc(NC(=O)C2CCN(c3nc(C)cc(C)n3)CC2)c1`, the B-score is 0.673.

As to `CCOc1cccc(-c2nn3c(-c4ccccn4)nnc3s2)c1`, the B-score is -0.924. To `CCn1c(Cc2ccccc2)nnc1SCC(=O)Nc1ccccc1` belongs -0.642; to `COc1ccc(C(=O)NCCc2ccc(S(N)(=O)=O)cc2)cc1OC`, -0.216; to `Cn1c(=O)c2c(nc(Br)n2CCSc2nc3ccccc3o2)n(C)c1=O`, 0.536. Regarding `CC(C)(C)OC(=O)c1c(N)n(CCCN2CCCC2=O)c2nc3ccccc3nc12`, the B-score is -1.12.

Take `CC(=O)Nn1cc2c(=O)n(C)c(=O)n(C)c2c1`: the B-score was 0.526. To `CCCOc1ccc2c3c(c(=O)oc2c1OCCC)CCC3` belongs -0.182; to `CCS(=O)(=O)N1CCC(C(=O)N2CCN(c3ccccc3)CC2)CC1`, -0.14. Take `COc1ccccc1NC(=O)C1=C(C)Nc2nnnn2C1c1cccc(Br)c1` (stereo unspecified): the B-score was 0.285. With `O=C(NC1=NCCS1)c1ccc(Cl)s1`, the B-score was -2.35 (active). To `CCOC(=O)c1c(C)n(C)c2ccc(OC)c(NC(=O)CN3CCC4(CC3)OCCO4)c12` belongs -0.00466; to `CC(=O)Nc1cccc(NC(=O)c2c(-c3ccccc3)noc2C)c1`, 0.424; to `Cc1c(C(=O)NCC2CCCO2)sc2nc(-c3ccccc3)cn12` (stereo unspecified), 0.0376. On to `CCOc1ccccc1C1C(C(=O)OC)=CN(C)C=C1C(=O)OC`, for which the B-score is 0.428. `N#CNC1=NCN(CCc2ccccc2)CN1`: the B-score is -0.391. For `COc1ccccc1-c1cc(C(=O)NCCCn2ccnc2)no1`, the B-score was -0.17. As to `Cc1c(NC(=O)C(C)OC(=O)c2cc3c4ccccc4n(C)c3s2)c(=O)n(-c2ccccc2)n1C` (stereo unspecified), the B-score is 0.392. Regarding `COc1ccc(-c2nc3n(c2Br)CCC3)cc1`, the B-score is 0.807. On to `Cc1ccc(C)n1-c1ccncc1`, for which the B-score was -0.0105.

For `N#CCCN1CCN(S(=O)(=O)c2ccc(S(=O)(=O)NC3CC3)cc2)CC1`, the B-score was -0.837. To `CCOC(=O)N1CCC(NC(=O)c2cnn3ccccc23)CC1` belongs 0.733; to `CCC(C)(NC(=O)c1ccccn1)C(=O)NC1CCCCC1` (stereo unspecified), -3.41 (active); to `COC(=O)c1ccc(NC(=O)C(C)N2C(=O)c3ccccc3C2=O)cc1` (stereo unspecified), 0.608. For `COc1ccc(Br)cc1/C=N/n1c(C)nnc1C`, the B-score was 0.304. With `CCOC(=O)N1CC=C2C(C#N)=C(N)C(C#N)(C#N)[C@H](c3cccs3)[C@H]2C1`, the B-score is 0.673.

Take `Cc1ccc(C(c2sc3nc(C)nn3c2O)N2CCN(c3ccccc3)CC2)cc1` (stereo unspecified): the B-score is 0.39. `CC1CN(c2cc(=O)n(-c3cccc(Br)c3)c(=O)[nH]2)CC(C)O1` (stereo unspecified): the B-score was -0.299.

Consider `O=C(Nc1cccc(C(=O)N2CCCC2)c1)c1ccccc1`, for which the B-score is 0.0406. `O=C(CSc1nnc(-c2cccs2)n1Cc1ccco1)c1ccc2c(c1)OCO2`: the B-score is 0.219. To `CCN(CC)C(=O)CCC(=O)Nc1ccc(C(=O)OC)cc1` belongs -0.0517. As to `CCOC(=O)c1[nH]c2ccc(OC)cc2c1NC(=O)CCN1CCN(Cc2ccccc2)CC1`, the B-score is -4.59 (active). With `Cn1c(=NC(=O)C2CC2)sc2cc(F)cc(F)c21`, the B-score is -2.24. To `COc1cc(OC)c(C(=O)NC2CC(C)(C)NC(C)(C)C2)cc1OC` belongs -2.14 (active). As for `Cc1nc2ccccc2c2oc(C(=O)NCCCN3CCC(C)CC3)cc12`, the B-score was -6.51 (active).

For the compound `O=C(NCCc1ccc(Cl)cc1)C1CC(=O)N(C2CCCCC2)C1` (stereo unspecified), the B-score was -0.27.

The values above are taken from PubChem BioAssay AID628 (Vanderbilt High Throughput Screening Facility, 2007).
